The results in this text go back to PubChem BioAssay AID463173 (ICCB-Longwood Screening Facility, Harvard Medical School, 2010).

The whole screen tested about 52,000 compounds, of which about 4,300 (8.3%) were called active. This excerpt belongs to a sample that is enriched for actives. A number with no mark means an inactive call. Rule as the data show it: active = survival mostly below about 52% (no sharp cut-off); inactive = mostly above about 56%.

For this experiment, the system named is DeltatarO mutant. As to the kind of experiment: growth inhibition of S. aureus wild type versus tarO mutant, primary screen, teichoic acid synthesis inhibitors, RN4220, OD600 (AID 463173). The note with it: OD600, 18 h, hits give low values, screened at 18.75 µg/mL (by protocol).
Take `O=C(NCc1ccc(Cl)cc1)c1cnc2sc(N3CCCC3)nn2c1=O`: the survival is 72%.
The figure for `CCN(CC)C(=O)c1sc(NC(=O)c2nc3ncccn3n2)c(C(=O)OC)c1C` is 137%; for `COc1ccc(-n2ccnc(NCc3ccccc3Cl)c2=O)cc1OC` it is 81%.
For `Cc1ccc(NC(=O)C(=O)c2cc(C)n(-c3ccc(F)cc3)c2C)cc1C`, the survival is 89%.
With `CCOC(=O)/C(C#N)=C\c1ccc(Br)s1`, the survival is 93%.
The figure for `CCOC(=O)c1[nH]c(C)c(CCC(=O)Nc2cc(Cl)ccc2C)c1C` is 73%; for `Cc1ccc(NC(=O)C(Cc2ccccc2)n2cccc2)c(C)c1` (configuration not stated) it is 67%; for `CC1CCC(NC(=O)CCc2cn(Cc3ccccc3Cl)c3ccccc23)CC1` (configuration not stated) it is 51% (active).
For `CC(=O)c1ccc(NS(=O)(=O)c2ccc3[nH]c4c(c3c2)CCCCCC4)cc1`, the survival is 84%.
In the case of `Cc1ccc(SCc2nc(-c3ccc(C(=O)NCCc4ccc(Cl)cc4)cc3)oc2C)cc1`, the survival was -2% (active).
The result for `COc1ccc(-c2cn3cccnc3n2)cc1NC(=O)c1cc(C)cc(C)c1` reads 61%.
Consider `Cc1ccc(NC(=O)CSc2nc3nccnc3c(=O)n2CCc2c[nH]c3ccccc23)cc1`, for which the survival was 82%.
Take `O=C(NCCc1ccc(Cl)cc1)C1CCN(c2ncnc3c2nc2n3CCCCC2)CC1`: the survival was 89%.
Consider `CC(=O)c1ccc(NC(=O)CSc2nc(C3CCCC3)nc3c2c(=O)n(C)c(=O)n3C)cc1`, for which the survival is 78%.
For the compound `COc1ccc2c(CNCc3ccc(C)o3)c(C(=O)O)n(Cc3ccccc3C)c2c1`, the survival was 96%.
Regarding `Cc1nc(-c2cccc(NC(=O)Nc3ccccc3C(F)(F)F)c2)no1`, the survival is 130%.
With `Cc1ccc(NC(=O)c2ccco2)c(OCc2cc(=O)n3cc(C)sc3n2)c1`, the survival is 102%.
Regarding `CCC(=O)N1CCc2cc(Br)cc(S(=O)(=O)N3CCCC(C(=O)NCc4ccccc4)C3)c21` (configuration not stated), the survival is 107%.
For the compound `Cc1ccc2onc(CC(=O)N3CCN(c4cccc(Cl)c4)CC3)c2c1`, the survival was 83%.
For the compound `O=C(NCCCN1CCCC1)c1ccccc1Cl`, the survival was 86%.
For `COc1ccc(CN2CCCN(CC(=O)Nc3ccc4c(c3)OCCO4)S2(=O)=O)cc1`, the survival is 74%.
For the compound `CC(=O)c1cccc(NC(=O)c2nc(-c3ccccc3)n(-c3ccccc3)n2)c1`, the survival was 56%.
The figure for `COc1ccc(CNC(=O)c2cc3cc(OC)ccc3oc2=O)cc1` is 51%; for `Cc1nc2c(C(=O)NCCc3ccc(Cl)cc3)cnn2c(C)c1Cc1c(F)cccc1Cl` it is 75%; for `COC(=O)c1ccccc1NC(=O)CN1C(=O)COc2ccc(Cl)cc21` it is 38% (active).
`COc1ccc(CCNC(=O)c2cc3c(s2)-c2ccccc2OC3)cc1OC`: the survival is 49%.
`CC1CCCN(Cc2c(O)ccc3c(=O)c(Oc4ccc(C(C)(C)C)cc4)c(C(F)(F)F)oc23)C1` (configuration not stated): the survival was 17% (active).
Regarding `CS(=O)(=O)N(CC(=O)NCCc1ccccc1)c1cc(C(F)(F)F)ccc1Cl`, the survival is 68%.
As for `COc1cc(NC(=O)CSc2nc(-c3cccs3)cc(C(F)(F)F)n2)cc(OC)c1OC`, the survival was 49%.
In the case of `COc1ccc(-c2cc(C(=O)NCc3ccc(F)cc3)c3c(-c4ccc(F)cc4)[nH]nc3n2)cc1OC`, the survival was 72%.
The result for `COc1ccc(NC(=O)c2c(NC(=O)COc3ccccc3)sc3c2CCCCC3)cc1` reads 72%; that for `O=C(NCc1ccc2c(c1)CCN2C(=O)c1ccc(F)cc1)c1ccco1`, 115%; that for `Cc1cccc(N2CCN(C(=O)Cn3ncc4c3-c3cc(C)ccc3OC4)CC2C)c1` (configuration not stated), 47% (active).
`CCC(=O)N=c1sc2ccccc2n1-c1ccccc1`: the survival is 71%.
`COc1ccc(S(=O)(=O)N2CCN(C(=O)c3cc(-c4ccc(Br)cc4)n[nH]3)CC2)cc1OC`: the survival is 73%.
Turning to `CCOC(=O)c1cc(NC(=O)c2ccc(Cl)cc2)c(=O)n2c1oc1ccccc12`, the survival is 34% (active).
Take `CCN(c1ccccc1)S(=O)(=O)c1nnc(NC(=O)c2ccco2)s1`: the survival was 39% (active).
On to `Cc1cccc(C)c1Nc1c(-c2ccsc2)nc2ccccn12`, for which the survival is 43%.
As to `Cc1nn(-c2nc(-c3ccccc3)cc(C(F)(F)F)n2)c(C)c1Cl`, the survival is 5% (active).
For the compound `CCNc1sc(S(C)(=O)=O)nc1S(=O)(=O)c1ccc(C)cc1`, the survival is 125%.
As for `CCOc1ccccc1NC(=O)COc1cccc2c(=O)n(CCOC)ccc12`, the survival is 70%.
The figure for `O=C(Nc1ccccc1C(=O)OCc1cc(=O)n2c3c(sc2n1)CCCC3)c1ccccc1` is 107%; for `Cc1nc2c(C(=O)NCCc3ccc(Cl)cc3)c[nH]n2c(=O)c1Cc1ccc(Cl)cc1` it is -14% (active).
Consider `CCOC(=O)c1ccc(NC(=O)c2csc3c2CCCCC3)cc1`, for which the survival was 39% (active).
Consider `Cn1nc(-c2ccccc2F)c2cc(C(=O)NCc3ccc(Cl)cc3)sc21`, for which the survival was 87%.
Turning to `NC(=O)c1ccc(NC(=O)C2CCN(S(=O)(=O)Cc3ccccc3)CC2)cc1`, the survival is 87%.
Regarding `Cc1oc(-c2ccccc2F)nc1CSc1nnc(C)n2c1cc1occc12`, the survival was 74%.
The figure for `CCOC(=O)c1sc2ccccc2c1S(=O)(=O)Nc1c(C)cccc1C` is 70%.
The figure for `Cc1ccc(NC(=O)c2c(NC(=O)Cc3ccccc3)sc3c2CCC3)cc1` is 24% (active).
As for `COc1cc(C2C(C(=O)Nc3ccccc3C)=C(C)Nc3ncnn32)ccc1OCC(N)=O` (configuration not stated), the survival is 82%.
Take `CCCCn1c(CNC(=O)C23CC4CC(CC(C4)C2)C3)nnc1SCC(=O)Nc1ccccc1`: the survival is 54%.
On to `Cc1ccc(NC(=O)C2CCCN(c3cnccn3)C2)cc1Cl` (configuration not stated), for which the survival was 75%.
Regarding `COC(=O)c1cc2sccc2n1Cc1nc(-c2cccc(Br)c2)oc1C`, the survival is 70%.
As for `COc1ccc(-c2cc(-c3ccccc3)nc3c2COc2ccc(F)cc2-3)cc1`, the survival is 73%.
As to `COc1ccc(-c2[nH]c(-c3ccc(C)cc3)nc2SCC(=O)NCC2CCCO2)cc1` (configuration not stated), the survival is 82%.
In the case of `COc1ccc(CNC(=O)c2cc(-c3ccc(Br)s3)nc3ccccc23)cc1`, the survival was 77%.
The result for `Cc1ccc(N2CC3=C(C2=O)C(c2ccc(Br)cc2)NC(=O)N3C)cc1` (configuration not stated) reads 74%; that for `CCCCCn1c(CCCNC(=O)c2ccccc2OC)nc2ccccc21`, 53%.
On to `O=C(c1cc2ccc3cccnc3c2[nH]1)N1CCCCC1`, for which the survival was 69%.
For the compound `COc1ccc(CCNC(=O)c2csc3c2CCCCC3)c(OC)c1`, the survival was 66%.
For the compound `COc1ccc(-c2cc(C(F)(F)F)n3nc(-c4ccccc4)cc3n2)cc1OC`, the survival is 61%.
For `CCOc1ccc(-n2c(=O)c3c(C)c(C)sc3n(CC(=O)N(CC)Cc3ccccc3)c2=O)cc1`, the survival is 45% (active).
The figure for `CCOc1ccc(/C=C/c2nc(C#N)c(NCc3ccc(OC)cc3)o2)cc1` is 68%.
The figure for `CCOC(=O)C(Cc1ccccc1)NC(=O)Cn1nnc(-c2ccc(C)cc2)n1` (configuration not stated) is 59%; for `COc1ccc(NC(=O)c2c(N)c(C(=O)c3ccc(C)cc3)n3ccccc23)cc1OC` it is 82%.
Consider `COc1ccc(CCNC(=O)c2c(C)nn(-c3ccc(F)cc3)c2-n2cccc2)cc1OC`, for which the survival was 74%.
On to `Cc1ccc2c(c1)N(C(=O)Nc1cccc3c1CCCC3)CC(C)O2` (configuration not stated), for which the survival is 56%.
With `COC(=O)c1cccc(NC(=O)c2nsc3ccccc23)c1`, the survival was -1% (active).
The result for `CCOC(=O)c1sc(NC(=O)c2cc(-c3ccc(F)cc3)on2)c(C(=O)OCC)c1C` reads 65%; that for `CCOc1cc(C(=O)Nc2ccc(-c3nc4cc(C)ccc4o3)cc2)cc(OCC)c1OCC`, 27% (active).
The result for `Cc1ccc(N(CC(C)C)S(=O)(=O)c2nnc(NC(=O)c3cccs3)s2)cc1` reads 34% (active).
The result for `Cc1ccc(N2CCN(C(=O)c3ccc(Nc4nc5ccccc5n5nnnc45)cc3)CC2)c(C)c1` reads 82%.
